The structures appear in SMILES notation. The panel holds about 79,000 compounds, 15% with a hit somewhere; the sample as a whole holds those more often. Calls of active or inactive are those of the source. No stated cut-off is given here; in the data, active means growth inhibition above about 70%; inactive means the rest.

The first assay in a line: NCI Yeast Anticancer Drug Screen. Data for the mlh1 strain (AID 171).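 Further: 0% = growth of vehicle-treated control cultures of the same strain.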 As to conditions: S. cerevisiae mlh1 strain growth inhibition; at 11.0 µM; stronger effect = higher value. The method in brief: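 Yeast carrying a defined genetic alteration in DNA damage repair or cell cycle control were exposed to test compounds. Growth inhibition was measured relative to vehicle-treated controls.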
For `CCCc1cc(C(=O)OCC)cc(CCC)c1O`, the growth inhibition was -8% (inactive).

With `CC(C)[N+]([O-])(CCCNc1c2ccccc2nc2cccc([N+](=O)[O-])c12)C(C)C`, the growth inhibition is 37% (inactive).

In the case of `COc1cc2c3c(cccc3c1)C(=O)N(CCN(C)C)C2=O`, the growth inhibition is -19% (inactive).

Regarding `NC(=O)NN=C(CS)CS`, the growth inhibition was 3% (inactive).

For the molecule `Cc1ccc(NC(=O)/C(Cl)=C(\Cl)C(=O)O)cc1C`, the growth inhibition is 12% (inactive).

Regarding `CCN(CC)CC[n+]1ccc2c(C)c3[nH]c4ccc(O)cc4c3c(C)c2c1`, the growth inhibition is 1% (inactive).

Take `CC(CC(C)(C)[N+](C)(C)C)[N+](C)(C)C` (stereo not drawn): the growth inhibition was -2% (inactive).

With `COc1ccc(OC)c2cc3ccccc3cc12`, the growth inhibition was 8% (inactive).

Consider `Nc1ncncc1C(C1=C(O)COC1=O)C1=C(O)COC1=O`, for which the growth inhibition was 3% (inactive).

With `CSC1=NNC(SC)=NN1`, the growth inhibition is 20% (inactive).

As to `Cc1c(Cl)ccc2c1S(=O)(=O)c1cccc(Cl)c1-2`, the growth inhibition was -5% (inactive).

`[O-][n+]1c2ccc(O)cc2nc2ccc(Cl)cc21`: the growth inhibition is 28% (inactive).

Take `COc1ccc2ccc3ccccc3c2c1C=O`: the growth inhibition was -5% (inactive).

For the molecule `Nc1ccc2c(c1)C(=O)c1cccc(N)c1C2=O`, the growth inhibition was 32% (inactive).

In the case of `O=C(c1ccc(Cl)cc1Cl)C(Cl)Cl`, the growth inhibition is 20% (inactive).

Consider `COc1cc(C(=O)/C=C/c2ccccc2O)ccc1O`, for which the growth inhibition was 99% (active).

In the case of `O=Cc1cccc2ccc3ccccc3c12`, the growth inhibition was -2% (inactive).

On to `O=C(Nc1ccc(Cl)cc1)OCC#CCCl`, for which the growth inhibition is 97% (active).

Regarding `Cn1ccnc1Oc1ccc(Cl)cc1`, the growth inhibition was 0% (inactive).

On to `c1ccc2c(c1)C(=NCCCN1CCCCCC1)c1cccn1-2`, for which the growth inhibition is 0% (inactive).

In the case of `C/C(=N\O)C1CC2C=C(C#N)C1N(Cc1ccccc1)C2` (stereo not drawn), the growth inhibition is 0% (inactive).

`O=[N+]([O-])C(=C(Sc1ccccc1)Sc1ccccc1)C(Cl)=C(Cl)Cl`: the growth inhibition was 40% (inactive).

In the case of `CCCCCCCCCC/C=C\C(=O)O`, the growth inhibition was -20% (inactive).

Consider `COc1ccc(N=C2C(=O)Nc3ccc(Br)cc32)cc1`, for which the growth inhibition is -19% (inactive).

`COc1ccccc1C(=O)OCC1CCCN2CCCCC12` (stereo not drawn): the growth inhibition is 73% (active).

Turning to `CC(C)(Br)C(=O)/C=C/c1ccc(Cl)c(Cl)c1`, the growth inhibition is -2% (inactive).

`Nc1ccccc1CC(O)C(=O)O` (stereo not drawn): the growth inhibition was 29% (inactive).

For the molecule `CC(=O)N/N=C/C(C)(C)C(C)(C)/C=N/NC(C)=O`, the growth inhibition was -2% (inactive).

For `CN(C)c1nc2sc3c(c2c(=O)o1)CCCC3`, the growth inhibition is -2% (inactive).

Turning to `CC(C)OC(=O)Oc1ccccc1OC(=O)OC(C)C`, the growth inhibition was 2% (inactive).

As to `Cc1ccc(N)c(S)c1`, the growth inhibition was 26% (inactive).

In the case of `O=C(O)c1ccccc1NC(=S)c1ccccc1`, the growth inhibition is 3% (inactive).

On to `COC(=O)c1ccc(NCC2=CC(=O)C=CC2=O)cc1O`, for which the growth inhibition is 90% (active).

As to `NC(N)=N/N=C\c1c2ccccc2cc2ccccc12`, the growth inhibition is -44% (inactive).

In the case of `COC(=O)CSSCc1ccc([N+](=O)[O-])cc1`, the growth inhibition was 31% (inactive).

On to `CCS(=O)(=O)c1ccc(/C=C/C=N/NC(=S)NCC(C)C)cc1`, for which the growth inhibition was -3% (inactive).

On to `N#CC(C(=O)Nc1ccccc1)C1=C(Cl)C(=O)c2ccccc2C1=O` (stereo not drawn), for which the growth inhibition is 98% (active).

Take `C[C@H](CCC(=O)NN)[C@H]1CC[C@H]2[C@@H]3CC[C@@H]4C[C@H](O)CC[C@]4(C)[C@H]3CC[C@]12C`: the growth inhibition was 2% (inactive).

Regarding `CC[n+]1ccc2c(C)c3[nH]c4ccc(O)cc4c3c(C)c2c1`, the growth inhibition was -18% (inactive).

The assay is the same for the next values; noted with them: S. cerevisiae mlh1 strain growth inhibition; at 33.0 µM; stronger effect = higher value.
As for `CCCc1cc(C(=O)OCC)cc(CCC)c1O`, the growth inhibition is -8% (inactive).

For the molecule `CC(C)[N+]([O-])(CCCNc1c2ccccc2nc2cccc([N+](=O)[O-])c12)C(C)C`, the growth inhibition was 91% (active).

As to `COc1cc2c3c(cccc3c1)C(=O)N(CCN(C)C)C2=O`, the growth inhibition was -9% (inactive).

As for `NC(=O)NN=C(CS)CS`, the growth inhibition is 14% (inactive).

`Cc1ccc(NC(=O)/C(Cl)=C(\Cl)C(=O)O)cc1C`: the growth inhibition was 96% (active).

As for `CCN(CC)CC[n+]1ccc2c(C)c3[nH]c4ccc(O)cc4c3c(C)c2c1`, the growth inhibition was 9% (inactive).

With `CC(CC(C)(C)[N+](C)(C)C)[N+](C)(C)C` (stereo not drawn), the growth inhibition was -3% (inactive).

Take `COc1ccc(OC)c2cc3ccccc3cc12`: the growth inhibition is 20% (inactive).

For `Nc1ncncc1C(C1=C(O)COC1=O)C1=C(O)COC1=O`, the growth inhibition was 3% (inactive).

In the case of `CSC1=NNC(SC)=NN1`, the growth inhibition is 62% (inactive).

Consider `Cc1c(Cl)ccc2c1S(=O)(=O)c1cccc(Cl)c1-2`, for which the growth inhibition was -8% (inactive).

Take `[O-][n+]1c2ccc(O)cc2nc2ccc(Cl)cc21`: the growth inhibition is 62% (inactive).

As for `COc1ccc2ccc3ccccc3c2c1C=O`, the growth inhibition is -6% (inactive).

In the case of `Nc1ccc2c(c1)C(=O)c1cccc(N)c1C2=O`, the growth inhibition is 74% (active).

For `O=C(c1ccc(Cl)cc1Cl)C(Cl)Cl`, the growth inhibition was 83% (active).

Regarding `COc1cc(C(=O)/C=C/c2ccccc2O)ccc1O`, the growth inhibition is 99% (active).

With `O=Cc1cccc2ccc3ccccc3c12`, the growth inhibition was 63% (inactive).

Turning to `O=C(Nc1ccc(Cl)cc1)OCC#CCCl`, the growth inhibition was 98% (active).

For the molecule `Cn1ccnc1Oc1ccc(Cl)cc1`, the growth inhibition is 45% (inactive).

In the case of `c1ccc2c(c1)C(=NCCCN1CCCCCC1)c1cccn1-2`, the growth inhibition is 4% (inactive).

Turning to `C/C(=N\O)C1CC2C=C(C#N)C1N(Cc1ccccc1)C2` (stereo not drawn), the growth inhibition was 0% (inactive).

Take `O=[N+]([O-])C(=C(Sc1ccccc1)Sc1ccccc1)C(Cl)=C(Cl)Cl`: the growth inhibition was 60% (inactive).

Take `CCCCCCCCCC/C=C\C(=O)O`: the growth inhibition was 10% (inactive).

`COc1ccc(N=C2C(=O)Nc3ccc(Br)cc32)cc1`: the growth inhibition was -24% (inactive).

For the molecule `COc1ccccc1C(=O)OCC1CCCN2CCCCC12` (stereo not drawn), the growth inhibition was 91% (active).

On to `CC(C)(Br)C(=O)/C=C/c1ccc(Cl)c(Cl)c1`, for which the growth inhibition is 1% (inactive).

With `Nc1ccccc1CC(O)C(=O)O` (stereo not drawn), the growth inhibition is 92% (active).

As to `CC(=O)N/N=C/C(C)(C)C(C)(C)/C=N/NC(C)=O`, the growth inhibition is 19% (inactive).

In the case of `CN(C)c1nc2sc3c(c2c(=O)o1)CCCC3`, the growth inhibition is 26% (inactive).

For the molecule `CC(C)OC(=O)Oc1ccccc1OC(=O)OC(C)C`, the growth inhibition was 3% (inactive).

In the case of `Cc1ccc(N)c(S)c1`, the growth inhibition is 98% (active).

In the case of `O=C(O)c1ccccc1NC(=S)c1ccccc1`, the growth inhibition was 5% (inactive).

Regarding `COC(=O)c1ccc(NCC2=CC(=O)C=CC2=O)cc1O`, the growth inhibition is 98% (active).

Regarding `NC(N)=N/N=C\c1c2ccccc2cc2ccccc12`, the growth inhibition is 11% (inactive).

`COC(=O)CSSCc1ccc([N+](=O)[O-])cc1`: the growth inhibition was 67% (inactive).

`CCS(=O)(=O)c1ccc(/C=C/C=N/NC(=S)NCC(C)C)cc1`: the growth inhibition was 13% (inactive).

In the case of `N#CC(C(=O)Nc1ccccc1)C1=C(Cl)C(=O)c2ccccc2C1=O` (stereo not drawn), the growth inhibition is 97% (active).

Turning to `C[C@H](CCC(=O)NN)[C@H]1CC[C@H]2[C@@H]3CC[C@@H]4C[C@H](O)CC[C@]4(C)[C@H]3CC[C@]12C`, the growth inhibition is -14% (inactive).

Turning to `CC[n+]1ccc2c(C)c3[nH]c4ccc(O)cc4c3c(C)c2c1`, the growth inhibition was -4% (inactive).

Source of the values: PubChem BioAssay (NCI).
